# High-throughput results: PubChem, Broad Institute
# This is a sample that favours compounds with a hit; in the whole collection about 3.4% have one here.
# HIV Env fusion = blocks HIV Env-driven cell-cell fusion. HeLa-JRFL Env/CEM21 cell fusion, luciferase. inhibition, % at 12.3 µM. 360,000 tested, 1.1% active. AID 651610;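 active means mean replicate inhibition score of at least 50 and every replicate individually at or above 50; inconclusive means only one of the two criteria met; inactive means mean below 50 and not all replicates reaching 50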;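 further: 0% = plate neutral controls and 100% = maraviroc near 300 nM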
# miR122 inh = blocks miR-122 activity in Huh7 sensor cells | Huh7 miR-122 Renilla luciferase sensor, 48 h; neutral wells = 0, positive control = 100 | activation (reporter increase), % at 12.5 µM | 340,000 tested, 0.3% active | AID 602342;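 active means mean replicate activation score at least 90 and every replicate individually at or above 90; inconclusive means only one of the two criteria met; inactive means neither criterion met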;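 further: higher luciferase means less miR-122 activity so hits act as miR-122 inhibitors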
# MITF act = increases MITF-driven TRPM1 promoter luciferase signal | SK-MEL-5 TRPM1-promoter luciferase, 24 h; % of positive control, neutral wells = 0 | activation, % at 12.5 µM | 300,000 tested, 0.75% active;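 active means mean activation of at least 80% with every replicate also reaching 80%; inconclusive means mean reaches 80% but some replicate falls short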;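 further: 0% = neutral control wells and 100% = parthenolide positive control wells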
# Wnt act = activators of Wnt/beta-catenin signaling | AID 743398 | Wnt/beta-catenin reporter cell assay, activator, plate reader | activation, % at 9.35 µM | 300,000 tested, 1.2% active; in the data active means activation above about 30%, passing the limit was not always enough; inconclusive means no clear call, values can overlap the other calls;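 further: 0% = neutral control wells and 100% = positive control wells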
# esBAF inh = SWI/SNF esBAF complex inhibition; reporter increase, % at 12.5 µM; 350,000 tested, 2% active; mouse ES cells, Bmi1-luciferase knock-in reporter, 24 h; 100% = twice the neutral-well signal; in the data active means activation above about 40%; inconclusive means no clear call, values can overlap the other calls;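 further: 0% = median of the plate's neutral control wells and 100% = double that signal; a rise in the Bmi1 reporter signal indicates esBAF inhibition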
# * hit, by the source's call; ? = inconclusive; · = not tested or not shown; ! = not active in a repeat; [ ] = dose if it differs, or a comment.
SMILES,HIV Env fusion,miR122 inh,MITF act,Wnt act,esBAF inh
c1ccc(-c2nc3c4ccccc4ccn3c2CN2CCOCC2)cc1,-6.2,4.1,9.3,48.8*,34.0
O=C(CSC1=NCCS1)Nc1cccc2ccccc12,·,0.1,-7.3,-3.8,-0.9
CCOC(=O)c1oc2c(c1C)/C(=N/O)CCC2,-160.8,-6.7,70.3,57.4*,39.0
COc1ccc(C(C(=O)NC(C)(C)C)N(Cc2ccco2)C(=O)CCC(=O)Nc2cc(C)on2)cc1 (centres undefined),-102.4,-4.3,·,-6.0,-2.6
O=C(CCN1CCCCC1)NCC[C@@H]1CC[C@H](NS(=O)(=O)c2cccc(F)c2)[C@H](CO)O1,2.1[16.7 µM],·,·,·,2.5
COc1ccc(-c2nnc3c4ccccc4c(C)nn23)cc1,-275.5,10.1,17.9,47.3*,72.0*
CO[C@H]1CN(C)C(=O)c2ccc(NC(=O)c3ccc4c(c3)OCO4)cc2OC[C@@H](C)N(CCC(F)(F)F)C[C@@H]1C,33.0[16.7 µM],·,·,·,5.1
O=C(Nc1ccc(Cl)cc1)N[C@@H]1CC[C@H](CCn2cc(-c3ccccc3F)nn2)O[C@@H]1CO,22.9[16.7 µM],·,·,·,3.0
CC(C)NC(=O)N(C)C[C@H]1OCCCC[C@H](C)Oc2ccc(NS(=O)(=O)c3ccccc3)cc2C(=O)N([C@@H](C)CO)C[C@H]1C,-47.1[16.7 µM],8.2[16.7 µM],·,·,-3.2
O=C1c2ccccc2-c2nc3ccccc3cc21,-36.9,0.7,57.1,58.8*,10.9
c1ccc2c(Nc3nnc(-c4ccncc4)s3)cccc2c1,·,-2.9,?,·,55.0*
C[C@@H]1CN([C@@H](C)CO)C(=O)c2cc(C3=CCCC3)cnc2O[C@@H]1CN(C)C(=O)C1CCOCC1,-47.8[16.7 µM],-2.2[16.7 µM],·,·,-0.5
C[C@@H]1CN([C@@H](C)CO)C(=O)Cc2cc(NC(=O)CCCN(C)C)ccc2O[C@H]1CN(C)S(=O)(=O)c1cccs1,5.1[16.7 µM],2.0[16.7 µM],·,·,1.5
Cc1ccc(S(=O)(=O)N(C)C[C@@H]2Oc3ccc(NS(=O)(=O)c4ccc(F)cc4)cc3C(=O)N([C@@H](C)CO)C[C@@H]2C)cc1,25.2[16.7 µM],-7.6[16.7 µM],·,·,-1.3
COc1ccccc1CNC(=O)C[C@H]1CC[C@H]2[C@@H](COc3ccc(NC(=O)c4ccno4)cc3C(=O)N2C)O1,-17.6[16.7 µM],-26.7[16.7 µM],·,·,3.5
CCOc1ccc(Nc2nc3ccccc3n2C)cc1,-76.3,-4.8,95.0*,26.9,51.8*
Cc1cc(C)nc(SCc2nnc(SCC(=O)Nc3ccc(C)c(C)c3)n2Cc2ccco2)n1,54.5*,-2.5,·,·,-8.8
Cc1ccc(C(=O)N2CCOCC2)cc1Cl,3.5,-5.2,·,-1.1,-4.9
c1ccc(CNc2ncnc3ccccc23)cc1,106.4*!,7.2,-6.0,-7.9,-38.7
O=C(c1ccc(-c2cccc(C(F)(F)F)c2)o1)N1CCOCC1,·,2.4,56.6,-1.3,70.5*
Cc1ccc(S(=O)(=O)Nc2ccc3c(c2)CC(=O)N([C@H](C)CO)C[C@H](C)[C@H](CN(C)S(=O)(=O)c2ccc(C)cc2)O3)cc1,89.6*[16.7 µM],4.9[16.7 µM],·,·,2.0
Cc1ccccc1CC(=O)Nc1ccc2c(c1)CCC2,10.9,11.3,18.7,4.1,19.4
Fc1ccccc1C1CCN(Cc2nc(CC3CC3)no2)C1 (centres undefined),-14.9,·,45.5,44.3*,·
CCOC(=O)C1=C(C)N(C[C@@H]2CC[C@@H](Cc3ccc(-c4ccccc4)cc3)O2)C(=O)NC1c1ccc(-c2ccccc2)cc1 (some centres undefined),71.6*,-6.5,-39.5,-2.4,-5.5
CC1=CC(C)(C)N=C(Nc2ccc(C)cc2)S1,-23.5,0.2,73.1,26.9,46.0*
SMILES,HIV Env fusion,miR122 inh,MITF act,Wnt act,esBAF inh
c1ccc(OCc2nc3ccccc3[nH]2)cc1,-105.6,6.0,·,62.0*,50.7*
COc1cc(/C=C/C(=O)Nc2ccc(N3CCCCC3)c(S(=O)(=O)Nc3ccccc3Cl)c2)cc(OC)c1OC,7.9,288.7*,-2.4,·,1.5
C[C@@H]1CN([C@@H](C)CO)C(=O)c2cccc(NC(=O)Nc3ccccc3)c2O[C@H]1CN(C)Cc1ccc(C(F)(F)F)cc1,-8.8[16.7 µM],114.8*[16.7 µM],·,·,6.2
Brc1ccc(-c2noc(COc3ccc4c(c3)CCC4)n2)o1,18.9,0.5,·,0.7,-4.6
CS(=O)(=O)Nc1ccc2c(c1)[C@@H]1C[C@@H](CC(=O)NC3CCCCC3)O[C@H](CO)[C@@H]1O2,-7.7[16.7 µM],5.6[16.7 µM],·,·,0.0
Cc1ccc(Nc2ncccc2C(=O)O)cc1C,·,0.7,1.1,6.1,49.1*
c1ccc(CSc2nnc([C@@H]3CCCN3)o2)cc1,93.7*,-5.5,·,·,-2.5
CNc1nc(-c2ccc3c(c2)CCN3C(=O)c2cccc(F)c2)cs1,-88.1,·,36.2,12.8,·
Cc1ccc(-c2ccc3c(c2)O[C@H](CN(C)C(=O)Nc2ccc(F)cc2)[C@H](C)CN([C@@H](C)CO)S3(=O)=O)cc1,-79.9[16.7 µM],-11.8[16.7 µM],·,·,-1.9
COCCCNc1ccn2nc(-c3cccc(OCc4ccccc4)c3)cc2n1,-7.2,·,·,-1.3,15.5
Cc1cc(O)c(NC(=O)c2ccc(Br)o2)cc1C,-14.3,5.5,54.5,?,67.0*
C[C@@H]1CN([C@@H](C)CO)C(=O)c2cc(-c3cccc(C#N)c3)cnc2O[C@@H]1CN(C)Cc1ccc(F)cc1,6.7[16.7 µM],0.0[16.7 µM],·,·,-1.8
COc1ccc2nc(N3CCCCC3)c(C#N)cc2c1,-131.6,-22.0,·,44.2*,?
NC(=O)c1cnn(-c2cc(Oc3ccccc3)ncn2)c1N,-30.1,-1.4,87.4*,7.9,37.3
CCCc1ccc(-c2ccc(/C=C/C(=O)O)cc2)nc1,60.7*,·,-86.8,-0.3,·
COC(=O)[C@]12C[C@H](CC(=O)N3CCCC3)C(=O)N(CCC3=CCCCC3)C1=C[C@H](COCc1ccccc1)O[C@@H]2C,5.7,·,·,-4.3,·
N#Cc1ccccc1NC(=O)CN1C(=O)NC2(CCCC2)C1=O,-2.1,1.1,-8.3,-0.7,-2.0
C[C@@H]1CN([C@@H](C)CO)S(=O)(=O)c2ccc(Br)cc2O[C@H]1CN(C)C(=O)c1cnccn1,19.4[16.7 µM],5.6[16.7 µM],·,·,-1.5
CCCN1C(=O)/C(=C2\SC(N3CCCCC3)=NC2=O)c2ccccc21,-168.2,0.4,79.3,11.6,74.5*
